According to PubChem BioAssay (NCATS):
Inconclusive results are not listed. A call without a number means that no potency is given here. Calls of active or inactive are those of the source. Calls follow the shape of the dose curve; as a rule, active = well fitted cell-killing curve with a large enough effect; inconclusive = small, poorly fitted or top-dose-only effect, or effect the other way; inactive = no such curve, though single readings can be large or run the other way.

assay: Quantitative High-Throughput drug screen in 47 multiple myeloma cell lines against the NCATS MIPE library collection: LP1_DSMZ cell viability assay (AID 1918982); settings: LP1 myeloma viability, CellTiter-Glo ATP luminescence, 48 h; series mostly up to 45.8 µM
Summary of the method: (§1)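 ATP-based luminescence (CellTiter-Glo, 5 min RT incubation) quantified surviving cells following two days' treatment with MIPE 4.0 agents at 37 °C, 5% CO2.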
Also: nearly all actives have a fitted effect of over 35% in size.
Potency is read from the fitted curve at half-maximal effect.

| Structure (SMILES) | Potency |
| --- | --- |
| CCCC[N+]1(C)[C@H]2CC(OC(=O)[C@H](CO)c3ccccc3)C[C@H]1[C@H]1O[C@H]12 (stereo not given in full) | inactive |
| CCOC(=O)c1cncn1[C@H](C)c1ccccc1 | inactive |
| CC1(N2CCC(n3c([C@@H]4CCCNC4)nc4ccccc43)CC2)CCCCCCC1 | 23.5 µM (active) |
| CN(C)NC(=O)CCC(=O)O | inactive |
| O=c1[nH]c2ccccc2n1C1CCN(Cc2ccc(-c3[nH]c4cc5ncnc5cc4nc3-c3ccccc3)cc2)CC1 | 20.9 µM (active) |
| CC(C)N(CCNC(=O)CN1CCCC1=O)C(C)C | inactive |
| C[C@@H]1[C@H](O)[C@@H](C)C=CC=CCCC=CC=CC=CC=C[C@H](O[C@H]2O[C@@H](C)[C@H](O)[C@@H](N)[C@@H]2O)CC2O[C@](O)(C[C@@H](O)[C@H](O)CC[C@@H](O)C[C@@H](O)C[C@@H](O)CC(=O)O[C@H]1C)C[C@H](O)[C@H]2C(=O)O | inactive |
| CC(=Cc1csc(C)n1)[C@@H]1C[C@H]2O[C@@H]2CCC[C@H](C)[C@@H](O)[C@@H](C)C(=O)C(C)(C)[C@@H](O)CC(=O)O1 | inactive |
| C[C@@H]1CC[C@H]2[C@@H](C)C(=O)O[C@@H]3O[C@@]4(C)CC[C@H]1[C@]32OO4 | inactive |
| Cc1[nH]nc2ccc(-c3cncc(OC[C@@H](N)Cc4c[nH]c5ccccc45)c3)cc12 | 1.66 µM (active) |
| O=C(Oc1ccc([N+](=O)[O-])cc1)N1CCN(Cc2cccc(Oc3ccccc3)c2)CC1 | inactive |
| C[C@@H]1O[C@@H](O[C@@H]2C=C3CC[C@@H]4[C@@H](CC[C@]5(C)[C@H](c6ccc(=O)oc6)CC[C@@]45O)[C@@]3(C)CC2)[C@H](O)[C@H](O)[C@H]1O | 0.0066 µM (active) |
| CC[C@@]1(O)C(=O)OCc2c1cc1n(c2=O)Cc2cc3ccccc3nc2-1 | 0.59 µM (active) |
| NC1=NC(=O)N2CC12 (stereo not given) | inactive |
| CC1=C(O)C(=O)C=C2C1=CC=C1[C@@]2(C)CC[C@@]2(C)[C@@H]3C[C@](C)(C(=O)O)CC[C@]3(C)CC[C@]12C | 0.833 µM (active) |
| CC=C(C)C(=O)O[C@H]1C(C)=C2[C@@H]3OC(=O)[C@@](C)(O)[C@@]3(O)[C@@H](OC(=O)CCC)C[C@](C)(OC(C)=O)[C@@H]2[C@@H]1OC(=O)CCCCCCC | 0.0296 µM (active) |
| COCC1(CO)C(=O)C2CCN1CC2 (stereo not given) | 2.64 µM (active) |
| CN1CCN(c2ccc([N+](=O)[O-])c3no[n+]([O-])c23)CC1 | 18.7 µM (active) |
| C[C@]12CCC(=O)C(O)=C1CC[C@@H]1[C@H]3CCC(=O)[C@@]3(C)CC[C@@H]12 | inactive |
| COc1ccc2c(c1)[C@]13CCCCC1C(C2)N(C)CC3 (stereo not given in full) | inactive |
| CC(N[C@H]1C[C@H]1c1ccccc1)c1ccc2c(c1)OCCO2 (stereo not given in full) | inactive |
| C#CC1(O)CCC2C3CCC4=CC(=O)CCC4(C)C3CCC21C (stereo not given) | inactive |
| C#C[C@]1(O)C=C[C@@H]2[C@@H]3CCC4=CC(=O)CC[C@@H]4[C@H]3CC[C@@]21CC | inactive |
| CSCC[C@@H](NC(=O)[C@@H](Cc1ccccc1)NC(=O)CNC(=O)CNC(=O)[C@@H](N)Cc1ccc(O)cc1)C(=O)O | inactive |
| CCC(=O)OC1CCC2C3CCC4=CC(=O)CC[C@@]4(C)C3CC[C@]12C (stereo not given in full) | inactive |
| CCc1c(C(=O)C(N)=O)c2c(OCC(=O)O)cccc2n1Cc1ccccc1 | inactive |
| C=C[C@@H]1CN2CCC1C[C@H]2[C@H](O)c1ccnc2ccccc12 (stereo not given in full) | 10.5 µM (active) |
| CCN1CCN(C(=O)Cc2ccc(Nc3ncc(F)c(Nc4ccc(C(=O)Nc5ccccc5Cl)cc4)n3)cc2)CC1 | 8.33 µM (active) |
| O=C(O)CNC(=O)c1c(O)c2ccccc2n(Cc2ccccc2)c1=O | inactive |

assay: Quantitative High-Throughput drug screen in 47 multiple myeloma cell lines against the NCATS MIPE library collection: KMS28PE_JCRB cell viability assay (AID 1918983); settings: KMS28PE multiple myeloma viability, CellTiter-Glo ATP, 48 h; series mostly up to 45.8 µM
Summary of the method: as §1

| Structure (SMILES) | Potency |
| --- | --- |
| CCCC[N+]1(C)[C@H]2CC(OC(=O)[C@H](CO)c3ccccc3)C[C@H]1[C@H]1O[C@H]12 (stereo not given in full) | inactive |
| N#C[C@H](O[C@@H]1O[C@H](CO[C@@H]2O[C@H](CO)[C@H](O)[C@H](O)[C@H]2O)[C@H](O)[C@H](O)[C@H]1O)c1ccccc1 | 23.5 µM (active) |
| CC1(N2CCC(n3c([C@@H]4CCCNC4)nc4ccccc43)CC2)CCCCCCC1 | inactive |
| O=c1[nH]c2ccccc2n1C1CCN(Cc2ccc(-c3[nH]c4cc5ncnc5cc4nc3-c3ccccc3)cc2)CC1 | 20.9 µM (active) |
| CC(C)N(CCNC(=O)CN1CCCC1=O)C(C)C | inactive |
| C[C@@H]1[C@H](O)[C@@H](C)C=CC=CCCC=CC=CC=CC=C[C@H](O[C@H]2O[C@@H](C)[C@H](O)[C@@H](N)[C@@H]2O)CC2O[C@](O)(C[C@@H](O)[C@H](O)CC[C@@H](O)C[C@@H](O)C[C@@H](O)CC(=O)O[C@H]1C)C[C@H](O)[C@H]2C(=O)O | inactive |
| CN[C@@H]1Cc2cccc3[nH]c(=O)n(c23)C1 | inactive |
| CC(=Cc1csc(C)n1)[C@@H]1C[C@H]2O[C@@H]2CCC[C@H](C)[C@@H](O)[C@@H](C)C(=O)C(C)(C)[C@@H](O)CC(=O)O1 | inactive |
| Clc1ccccc1C(c1ccccc1)(c1ccccc1)n1cccn1 | 11.8 µM (active) |
| C[C@@H]1CC[C@H]2[C@@H](C)C(=O)O[C@@H]3O[C@@]4(C)CC[C@H]1[C@]32OO4 | inactive |
| Cc1[nH]nc2ccc(-c3cncc(OC[C@@H](N)Cc4c[nH]c5ccccc45)c3)cc12 | 0.833 µM (active) |
| O=C(Oc1ccc([N+](=O)[O-])cc1)N1CCN(Cc2cccc(Oc3ccccc3)c2)CC1 | inactive |
| C[C@@H]1O[C@@H](O[C@@H]2C=C3CC[C@@H]4[C@@H](CC[C@]5(C)[C@H](c6ccc(=O)oc6)CC[C@@]45O)[C@@]3(C)CC2)[C@H](O)[C@H](O)[C@H]1O | 0.0166 µM (active) |
| CC[C@@]1(O)C(=O)OCc2c1cc1n(c2=O)Cc2cc3ccccc3nc2-1 | 0.166 µM (active) |
| CC1=C(O)C(=O)C=C2C1=CC=C1[C@@]2(C)CC[C@@]2(C)[C@@H]3C[C@](C)(C(=O)O)CC[C@]3(C)CC[C@]12C | 0.833 µM (active) |
| CC=C(C)C(=O)O[C@H]1C(C)=C2[C@@H]3OC(=O)[C@@](C)(O)[C@@]3(O)[C@@H](OC(=O)CCC)C[C@](C)(OC(C)=O)[C@@H]2[C@@H]1OC(=O)CCCCCCC | 0.132 µM (active) |

| Structure (SMILES) | Potency |
| --- | --- |
| COCC1(CO)C(=O)C2CCN1CC2 (stereo not given) | 18.7 µM (active) |
| CN1CCN(c2ccc([N+](=O)[O-])c3no[n+]([O-])c23)CC1 | 18.7 µM (active) |
| COc1cc([C@@H]2c3cc4c(cc3[C@@H](O)C3COC(=O)C32)OCO4)cc(OC)c1O (stereo not given in full) | 0.0418 µM (active) |
| COc1ccc2c(c1)[C@]13CCCCC1C(C2)N(C)CC3 (stereo not given in full) | inactive |
| CC(N[C@H]1C[C@H]1c1ccccc1)c1ccc2c(c1)OCCO2 (stereo not given in full) | 0.469 µM (active) |
| C#CC1(O)CCC2C3CCC4=CC(=O)CCC4(C)C3CCC21C (stereo not given) | 20.9 µM (active) |
| C[C@]12COC(=O)C[C@@H]1CC[C@@H]1[C@H]2CC[C@@]2(C)[C@H]1CC[C@]2(C)O | inactive |
| C#C[C@]1(O)C=C[C@@H]2[C@@H]3CCC4=CC(=O)CC[C@@H]4[C@H]3CC[C@@]21CC | inactive |
| CCOP(=O)(OCC)C(C)NC(=O)N(CCCl)N=O (stereo not given) | inactive |
| CSCC[C@@H](NC(=O)[C@@H](Cc1ccccc1)NC(=O)CNC(=O)CNC(=O)[C@@H](N)Cc1ccc(O)cc1)C(=O)O | inactive |
| CCC(=O)OC1CCC2C3CCC4=CC(=O)CC[C@@]4(C)C3CC[C@]12C (stereo not given in full) | inactive |
| CCc1c(C(=O)C(N)=O)c2c(OCC(=O)O)cccc2n1Cc1ccccc1 | 7.43 µM (active) |
| C=C[C@@H]1CN2CCC1C[C@H]2[C@H](O)c1ccnc2ccccc12 (stereo not given in full) | 14.8 µM (active) |
| CCN1CCN(C(=O)Cc2ccc(Nc3ncc(F)c(Nc4ccc(C(=O)Nc5ccccc5Cl)cc4)n3)cc2)CC1 | 14.8 µM (active) |
| COc1ccc2c(c1)CN(C)CC2c1ccc(Cl)c(Cl)c1 (stereo not given) | 18.7 µM (active) |
